Assay outcomes from PubChem.
NadD block = inhibitors of S. aureus NadD, primary screen, biochemical, colorimetric, uHTS; AID 602399, 2012; actives 0.78% (n = 360,000); inhibition, % at 20 µM; purified NadD enzyme, colorimetric absorbance read-out; in the data active = inhibition above about 26%
FAS-TE inh = FAS thioesterase domain inhibitors, primary screen, biochemical, fluorescence intensity, uHTS; recombinant FAS-TE, OMFH fluorogenic substrate, fluorescence endpoint; inhibition, % at 15 µM; actives 0.67% (n = 360,000);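 active = compounds whose normalised, plate-corrected inhibition of enzyme fluorescence in the single-dose primary screen is 50% or more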;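 note: 0% = DMSO with enzyme and 100% = substrate without enzyme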
Target sequence (P49327 whole entry, looked up, the tested form may be a part): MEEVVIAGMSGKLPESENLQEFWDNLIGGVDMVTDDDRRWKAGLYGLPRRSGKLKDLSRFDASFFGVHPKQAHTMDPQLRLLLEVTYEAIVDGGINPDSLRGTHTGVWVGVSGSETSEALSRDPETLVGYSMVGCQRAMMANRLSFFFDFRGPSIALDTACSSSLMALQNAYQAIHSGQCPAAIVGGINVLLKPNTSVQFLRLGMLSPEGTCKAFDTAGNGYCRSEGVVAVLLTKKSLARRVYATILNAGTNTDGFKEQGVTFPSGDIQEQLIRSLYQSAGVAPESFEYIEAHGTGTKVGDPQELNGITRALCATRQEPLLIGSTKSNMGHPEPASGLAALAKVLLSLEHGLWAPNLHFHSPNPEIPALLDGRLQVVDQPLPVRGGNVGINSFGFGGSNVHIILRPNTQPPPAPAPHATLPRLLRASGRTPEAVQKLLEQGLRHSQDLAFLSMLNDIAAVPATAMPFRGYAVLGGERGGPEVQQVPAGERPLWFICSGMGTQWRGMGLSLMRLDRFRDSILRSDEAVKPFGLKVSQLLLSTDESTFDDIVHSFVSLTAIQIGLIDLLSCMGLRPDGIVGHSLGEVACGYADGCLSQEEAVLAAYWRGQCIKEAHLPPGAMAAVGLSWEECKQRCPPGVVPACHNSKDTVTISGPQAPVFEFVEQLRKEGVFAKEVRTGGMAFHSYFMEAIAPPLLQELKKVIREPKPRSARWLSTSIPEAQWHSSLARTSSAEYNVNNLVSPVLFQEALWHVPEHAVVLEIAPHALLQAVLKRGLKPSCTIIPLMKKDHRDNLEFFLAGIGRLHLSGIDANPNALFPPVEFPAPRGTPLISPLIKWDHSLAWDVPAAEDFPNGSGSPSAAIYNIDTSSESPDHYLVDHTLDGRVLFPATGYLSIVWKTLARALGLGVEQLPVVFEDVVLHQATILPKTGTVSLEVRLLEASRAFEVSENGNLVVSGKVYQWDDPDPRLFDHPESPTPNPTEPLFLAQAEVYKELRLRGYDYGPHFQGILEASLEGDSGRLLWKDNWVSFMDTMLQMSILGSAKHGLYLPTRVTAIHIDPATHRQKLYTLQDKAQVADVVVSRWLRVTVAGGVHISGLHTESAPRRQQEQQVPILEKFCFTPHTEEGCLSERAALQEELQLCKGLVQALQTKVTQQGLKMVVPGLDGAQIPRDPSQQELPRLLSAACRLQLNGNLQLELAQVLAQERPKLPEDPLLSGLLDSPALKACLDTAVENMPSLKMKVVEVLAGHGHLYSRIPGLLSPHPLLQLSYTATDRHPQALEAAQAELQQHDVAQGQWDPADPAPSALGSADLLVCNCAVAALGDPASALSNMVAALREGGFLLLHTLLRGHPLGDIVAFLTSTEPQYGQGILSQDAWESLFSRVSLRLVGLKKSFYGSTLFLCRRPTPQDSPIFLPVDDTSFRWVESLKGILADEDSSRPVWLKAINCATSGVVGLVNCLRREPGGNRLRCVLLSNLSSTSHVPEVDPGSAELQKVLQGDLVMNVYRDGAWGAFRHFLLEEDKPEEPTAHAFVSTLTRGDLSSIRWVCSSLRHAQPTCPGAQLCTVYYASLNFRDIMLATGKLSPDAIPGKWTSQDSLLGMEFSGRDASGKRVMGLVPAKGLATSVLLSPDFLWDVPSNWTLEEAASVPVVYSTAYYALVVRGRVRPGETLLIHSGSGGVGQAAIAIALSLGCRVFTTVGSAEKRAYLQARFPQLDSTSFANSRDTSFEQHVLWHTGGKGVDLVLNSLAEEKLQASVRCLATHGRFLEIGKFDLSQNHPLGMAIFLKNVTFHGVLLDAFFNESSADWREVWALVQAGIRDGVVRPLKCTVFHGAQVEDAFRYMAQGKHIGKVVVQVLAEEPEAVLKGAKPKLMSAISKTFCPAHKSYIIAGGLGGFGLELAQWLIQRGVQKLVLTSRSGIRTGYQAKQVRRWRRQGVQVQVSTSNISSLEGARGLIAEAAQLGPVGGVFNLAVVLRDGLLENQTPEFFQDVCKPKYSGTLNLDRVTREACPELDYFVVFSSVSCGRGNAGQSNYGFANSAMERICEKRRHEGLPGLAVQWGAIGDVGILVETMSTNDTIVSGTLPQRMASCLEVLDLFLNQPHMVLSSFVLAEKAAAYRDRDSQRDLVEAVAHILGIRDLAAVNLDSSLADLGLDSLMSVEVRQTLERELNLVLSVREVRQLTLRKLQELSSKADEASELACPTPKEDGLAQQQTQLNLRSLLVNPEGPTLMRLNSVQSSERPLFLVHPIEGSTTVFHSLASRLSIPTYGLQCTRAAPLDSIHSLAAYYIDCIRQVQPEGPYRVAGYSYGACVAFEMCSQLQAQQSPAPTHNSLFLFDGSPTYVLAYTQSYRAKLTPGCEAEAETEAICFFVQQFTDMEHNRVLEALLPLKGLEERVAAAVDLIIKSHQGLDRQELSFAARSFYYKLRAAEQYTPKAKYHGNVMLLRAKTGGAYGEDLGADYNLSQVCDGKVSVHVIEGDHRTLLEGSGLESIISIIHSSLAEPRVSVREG
NR3A LBD binder = binders of NR3A ligand-binding domain, primary screen, biophysical, differential scanning fluorimetry, uHTS; Glutamate receptor ionotropic, NMDA 3A (GRIN3A) ligand-binding domain; NR3A LBD differential scanning fluorimetry, Tm shift; 0% = protein alone, 100% = glycine-bound protein; Tm shift relative to glycine control, % at 25 µM; actives 2.5% (n = 340,000);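 active = melting temperature shift of at least 10% of the positive control shift, at one fixed dose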
rCAG RNA binder = binders of r(CAG) RNA repeats, primary screen, biochemical, fluorescence. r(CAG) RNA repeat, TO-PRO-1 dye displacement fluorescence. inhibition, % at 3 µM. actives 1.3% (n = 370,000). AID 651821, 2012;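 active = inhibition above the plate cutoff, the mean of all test compounds on that plate plus 3 SD, cut at about 35% in these data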;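 note: 0% = DMSO alone and 100% = 100 µM mitoxantrone as full dye displacement; higher means more dye released from RNA so lower well fluorescence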
Starred values were filed as active, the others as inactive; x = not tested or not shown. This is a sample that favours compounds with a hit; in the whole collection about 4.3% have one here.

SMILES | NadD block | FAS-TE inh | NR3A LBD binder | rCAG RNA binder
CCCCCCCCN1C(=O)[C@@H](CC(=O)NCCCCc2ccccc2)C[C@@]2(C(=O)OC)C1=C[C@H](C(C)(C)C)O[C@@H]2C | x | x | x | 0.6
CCOC(=O)c1c(C)[nH]c(N=Nc2ccc(C)cc2)c1C | -8.3 | 19.0 | 7.0 | 6.9
CCc1cc(C(=O)Nc2cc(S(=O)(=O)N(CC)CC)ccc2N2CCN(C)CC2)sc1C | 16.7 | -2.6 | -2.2 | 3.6
C[C@H](CO)N1C[C@H](C)[C@@H](CN(C)C(=O)Nc2ccc3c(c2)OCO3)Oc2ccc(NC(=O)Nc3ccc(C(F)(F)F)cc3)cc2C1=O | 10.1 | 13.2 | 10.9* | 10.6
CCOc1cc(C=C2C(=O)c3ccccc3C2=O)ccc1OCC(=O)Nc1ccc(C)cc1 | -0.9 | -5.2 | 13.7* | 2.9
C[N+]1(CCC(=O)c2ccccc2)CCCCC1 | 8.2 | -11.2 | 10.2* | -2.4
COc1ccc(OCC(=O)Nc2ccc(NC(=O)c3cccs3)cc2)cc1 | -5.7 | -4.0 | 32.3* | 11.3
COC(=O)[C@]12C[C@H](CC(=O)NCCC(C)C)C(=O)N(CCc3ccc(OC)c(OC)c3)C1=C[C@H](C1CCCC1)O[C@@H]2C | x | x | x | 3.8
COc1cccc(CN2CCC(C(=O)N3CCN(Cc4ccc5c(c4)OCO5)CC3)CC2)c1 | -7.7 | -4.7 | 12.6* | -16.4
CC(C)CNC(=O)OCc1cn(Cc2cccc(Cl)c2)nn1 | x | x | x | -0.1
FC(F)(F)c1ccc(/C=N/N2CCN(Cc3cccc4ccccc34)CC2)cc1 | 15.2 | 18.1 | 2.3 | 0.5
CCOC(=O)/C(=N\Nc1cccc(Cl)c1)Sc1nnc(-c2ccc(OC)cc2)n1C | 8.2 | -4.5 | 13.2* | 7.9
CCCCn1c(SCC(=O)c2ccc(O)c(O)c2)nc2ccsc2c1=O | 13.4 | 20.2 | 24.9* | x
C=CCOC(=O)N1CCN(C(=O)c2ccc3c(c2)nc(C)n3C2CCCC2)CC1 | x | x | x | -0.4
O=C(NCCC1=CCCCC1)c1cnc2n(c1=O)CCS2 | 1.2 | 8.1 | 7.1 | -2.6
O=C(c1cc(Br)cc(Br)c1)N1CCC(Oc2cccnc2)CC1 | x | x | x | 2.4
Cc1cc(NC(=O)CSc2nc(N)c(NC(=O)c3ccc(F)c(F)c3)c(=O)[nH]2)no1 | -5.4 | -5.3 | 1.6 | -2.9
CCCn1c(N)c(N2CCCCC2)c(=O)n(CC(=O)Nc2ccccc2C)c1=O | -2.2 | 0.2 | -0.6 | -5.0
O=C1/C(=C\c2ccc(O)cc2)SC(=S)N1Cc1ccccc1 | -1.9 | 1.4 | 34.0* | 28.3
COc1ccccc1NS(=O)(=O)c1cccs1 | -0.3 | -1.1 | -2.1 | 2.4
Cc1cc(C(=O)N/N=C/c2ccc(OC(=O)c3ccccc3Br)cc2)n[nH]1 | -3.3 | -3.7 | 11.9* | 1.1
CCCCOC(=O)c1ccc(NC(=O)c2c(OC)cccc2OC)cc1 | -7.9 | 18.9 | 9.2 | -1.0
Oc1cccc(/C=C/c2ccc3cccc(O)c3n2)c1 | 12.6 | 7.2 | 20.3* | 17.9
COc1ccc(C(=O)NCCc2c[nH]c3ccccc23)cc1[N+](=O)[O-] | -4.3 | 18.9 | 25.3* | -2.5
Cc1noc(C)c1COC(=O)c1ccc(-c2nc3ccccc3s2)s1 | -7.2 | 32.1 | 21.0* | 3.3
SMILES | NadD block | FAS-TE inh | NR3A LBD binder | rCAG RNA binder
CCCCC1OC(CCc2ccccc2)CC2=C1C(=O)OC(C)(C)O2 (stereo unspecified) | x | x | x | 0.0
Cc1nn(Cc2ccccc2)c(C)c1/C=N/NC(=O)CNc1cccc(C(F)(F)F)c1 | -5.9 | 12.4 | 13.1* | 1.5
COC(=O)C1CN(Cc2cn(Cc3ccccc3)nn2)CCS(=O)(=O)N1Cc1ccc(F)cc1 (stereo unspecified) | x | x | x | 2.1
C=CCN1C[C@H](COC(=O)CSc2ccccc2)Oc2cccc(F)c2S1(=O)=O | x | x | x | 1.8
COc1cc(NC(=O)c2cc(-c3ccccc3)on2)cc(OC)c1OC | -10.0 | 12.9 | 1.8 | 0.2
C/C(=N\NC(=O)c1nnn(-c2nonc2N)c1CN(C)c1ccccc1)c1cccs1 | 9.3 | -2.9 | 11.2* | 3.0
O=C(COC(=O)c1ccc2[nH]c3c(c2c1)CCCC3)Nc1ccc(Cl)cc1Cl | 10.0 | 7.9 | 27.0* | 0.8
C=CCN(CC#Cc1ccccc1)CC1CC1 | x | x | x | -0.9
CCOC(=O)N[C@H](C(=O)N1CCC[C@H]1C(=O)NCCc1ccccc1Cl)c1ccccc1 | x | x | x | -1.0
COC(=O)C1CCN(C(=O)COC(=O)c2oc3ccccc3c2C)CC1 | -4.8 | -10.6 | 16.8* | -6.6
COc1cccc(C(=O)/C=C/Nc2ccc(S(=O)(=O)Nc3ccc(C(C)=O)cc3)cc2)c1 | 8.8 | 13.3 | 24.4* | 34.5
